Here are results for 94 compounds from PubChem BioAssay AID493098 (Sanford-Burnham Center for Chemical Genomics, 2011).

Among all 340,000 compounds or so, about 1,700 (0.5%) were called active. The entries come from a sample that favours actives as a whole. Unmarked numbers belong to inactive results.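 How the source made its calls: active means compounds whose inhibition of the agonist-driven luminescence signal at 20 µM reaches about 50% (limit read from the data); inactive means the rest.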

C-C chemokine receptor type 6 (Homo sapiens), sequence (P51684 whole entry, looked up): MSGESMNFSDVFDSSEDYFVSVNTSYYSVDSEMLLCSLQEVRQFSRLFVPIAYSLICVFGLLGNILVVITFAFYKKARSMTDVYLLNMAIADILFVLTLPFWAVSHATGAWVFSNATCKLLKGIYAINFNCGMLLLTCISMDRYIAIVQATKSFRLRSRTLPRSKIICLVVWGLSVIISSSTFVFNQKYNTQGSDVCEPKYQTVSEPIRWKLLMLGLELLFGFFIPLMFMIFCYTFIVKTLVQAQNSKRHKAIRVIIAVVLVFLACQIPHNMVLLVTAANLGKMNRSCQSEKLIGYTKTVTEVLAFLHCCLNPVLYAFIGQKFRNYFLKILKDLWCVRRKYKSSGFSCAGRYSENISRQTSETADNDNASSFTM

The experiment addresses C-C chemokine receptor type 6 (Homo sapiens) (UniProt P51684). The experiment is described as follows: CCR6 receptor antagonists, primary screen, cell-based, CHO-K1, luminescence, beta-arrestin, uHTS (AID 493098).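 Further: cells stimulated with CCL20 at 14 nM final; plate controls were DMSO with CCL20 for no effect and DMSO without agonist for full effect.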 The following applies: CHO-K1 CCR6 PathHunter beta-arrestin, CCL20-stimulated, at 20 µM, active compounds read high.
On to `CN(CC(=O)Nc1cccc(F)c1)C(=O)C1CSC2(C)CCC(=O)N12` (centres undefined), for which the inhibition – broadly, the change of the read-out against control, counted positive when it falls – is 9.77%.

Turning to `Cc1ccc(C(=O)NC2CCN(C(=O)Nc3ccc(F)cc3)CC2)cc1`, the inhibition was -8.58%.

For the compound `Cc1c(NC(=O)CSc2cccc3cccnc23)c(=O)n(-c2ccccc2)n1C`, the inhibition is 59.7% (active).

On to `COc1ccc(S(=O)(=O)NC(C)C(=O)Nc2cccc([N+](=O)[O-])c2)cc1` (centres undefined), for which the inhibition was 7.92%.

With `O=[N+]([O-])c1c(NCCO)cc(Sc2nc3ccccc3s2)c2nonc12`, the inhibition was 114% (active).

Turning to `CC/C=C/C(=O)N1CC2(CC(c3cccc(NC(=O)CC)c3)=NO2)C[C@H]1C(N)=O` (some centres undefined), the inhibition was 3.3%.

As to `N#CCCn1cnc2ccccc21`, the inhibition was 8.21%.

Take `COc1ccc2oc(=O)cc(-c3cc4ccccc4o3)c2c1`: the inhibition was 10.7%.

With `COc1ccc(NC(=O)CCCC(=O)c2ccccc2)cc1`, the inhibition was -6.21%.

For `COc1ccc(C(C#N)(CC(=O)O)c2cnccn2)cc1OC` (centres undefined), the inhibition is 14.6%.

`O=C(C1CCCO1)N(Cc1ccccc1)c1ccccc1` (centres undefined): the inhibition is 2.47%.

Turning to `O=C(NC(=S)Nc1ncccn1)c1ccccc1Br`, the inhibition was 1.75%.

With `CCOC(=O)CCNC(=O)N1CCCC(C(=O)c2ccccc2SC)C1` (centres undefined), the inhibition was -6.81%.

In the case of `CC(C)OC(=O)CN1C(=O)C(=O)c2ccccc21`, the inhibition is 108% (active).

Consider `Nc1ccccc1SC(C[N+](=O)[O-])c1ccccc1` (centres undefined), for which the inhibition was 62.7% (active).

Regarding `CN(C)CCn1c2c(c(SCC(=O)NCc3ccccc3)nc1=O)CCC2`, the inhibition is 8.36%.

For `COC(=O)Cc1ccc(NC(=S)NCc2ccccc2)cc1`, the inhibition was -10.8%.

In the case of `Cc1ccc(C)c(NC(=O)c2ccc3nccnc3c2)c1`, the inhibition was -3.74%.

Take `O=C(CC1OC(=O)c2ccccc21)NC1CCCCC1` (centres undefined): the inhibition was 19.9%.

As to `CCOc1ccc(S(=O)(=O)N2CCCCC2)cc1NC(=O)CN1CCCC1c1cccs1` (centres undefined), the inhibition was 13.2%.

Consider `CN1C=CC=C/C1=C1\SC(=S)N(Cc2ccccc2)C1=O`, for which the inhibition is 25.3%.

Regarding `O=[N+]([O-])c1cc(Cl)cc(/C=N/NC(=S)Nc2cc(S(=O)(=O)N3CCOCC3)ccc2Cl)c1O`, the inhibition was 63.1% (active).

`O=C(c1ccc(Cl)cc1)N1N=C(c2ccccn2)CC1(O)C(F)(F)F` (centres undefined): the inhibition is 57.1% (active).

As for `N#CC1(NC(=O)COC(=O)Cc2n[nH]c(=O)c3ccccc23)CCCCC1`, the inhibition is -0.31%.

For the compound `O=S(=O)(c1ccc(NC(=S)NN=C(C2CC2)C2CC2)cc1)N1CCOCC1`, the inhibition is 15.7%.

As to `COC(=O)c1ccc(NC(=O)CSc2nncc3ccc(OC)c(OC)c23)cc1`, the inhibition is -2.84%.

On to `NS(=O)(=O)c1ccc(NC(=S)NNC(=O)c2cccs2)cc1`, for which the inhibition is 31.7%.

For `Cc1ccc(CS(=O)(=O)c2ncc(Cl)c(C(=O)Nc3nnc(C)s3)n2)cc1`, the inhibition was -7.39%.

Regarding `Cc1ccccc1C(=O)OC1OC(=O)C(Cl)=C1Nc1ccccc1` (centres undefined), the inhibition was 17.2%.

For the compound `Cc1ccc(N=Cc2c(O)n(-c3nccs3)c(=O)c3ccccc23)c(C)c1`, the inhibition is 17.6%.

For the compound `Cc1ccc2c(c1)C1C[N+](C)(CC(=O)c3ccccc3)CCC1N2C(=O)c1ccccc1Cl` (centres undefined), the inhibition is 7.95%.

Regarding `Cc1cccc(NC(=O)Cc2ccc(Br)cc2)n1`, the inhibition was 13.2%.

For the compound `CC(C)NC(=O)c1ccc(Sc2ccccc2)c([N+](=O)[O-])c1`, the inhibition is 10.2%.

In the case of `CCOc1ccc(C(=O)Nc2nccs2)cc1[N+](=O)[O-]`, the inhibition is 4.46%.

As to `O=C1Nc2ccc([N+](=O)[O-])cc2C1=Nc1cccc(CO)c1`, the inhibition is 57.4% (active).

On to `O=C(N/N=C/c1cc(Br)c(O)c([N+](=O)[O-])c1)C(O)(c1ccccc1)c1ccccc1`, for which the inhibition was 33.5%.

As to `Cc1cccc(N(C)C(=O)c2cc(S(=O)(=O)N3CCCCC3)c[nH]2)c1`, the inhibition was -9.41%.

In the case of `O=C(N/N=C/c1cc([N+](=O)[O-])ccc1O)/C(=C\c1cccs1)NC(=O)c1ccccc1`, the inhibition is 34.4%.

For the compound `COc1ccc(CCOC(=O)CNC(=O)c2ccc(Cl)cc2Cl)cc1`, the inhibition was 27.9%.

`Cc1cc(C)nc(SCc2ccccc2C#N)n1`: the inhibition was -11.7%.

As for `O=C1c2cccnc2C(Nc2ccc(S(=O)(=O)N3CCCCCC3)cc2)N1Cc1ccccc1` (centres undefined), the inhibition is 5.72%.

Turning to `O=C(NC(Nc1nc2ccc([N+](=O)[O-])cc2s1)(C(F)(F)F)C(F)(F)F)c1ccccc1`, the inhibition was 34.6%.

As to `CC(=O)c1sc(N/N=C\c2ccc(C)cc2)nc1C`, the inhibition was 20.1%.

As to `Cc1ccc(S(=O)(=O)N2CCC(Oc3ccc(-n4cnnn4)cc3)CC2)cc1`, the inhibition was 3.04%.

Consider `O=C(Nc1cccc([N+](=O)[O-])c1)Nn1cnnc1`, for which the inhibition is 12.5%.

Regarding `Cc1csc(SCC(=O)N(c2ccccc2)C(C)C)n1`, the inhibition is 13.7%.

Take `CSCCC(NC(=O)COc1ccccc1)C(=O)OCc1ccc(Cl)cc1` (centres undefined): the inhibition is -15.3%.

With `O=C(CN1CCN(C(=S)NC2CCCC2)CC1)Nc1ccc(Oc2ccccc2)cc1`, the inhibition is 10.7%.

In the case of `CC1(C)CC[C@]2(C(=O)O)CC[C@]3(C)C(=CCC4[C@@]5(C)CC[C@H](O)C(C)(C)C5[C@H](O)C[C@]43C)[C@@H]2C1` (some centres undefined), the inhibition was -0.24%.

In the case of `Cc1ccc(OS(=O)Nc2cccc3nccnc23)cc1` (centres undefined), the inhibition is 55.4% (active).

Take `COC(=O)c1ccc(-c2noc(CN(Cc3ccccn3)CC3CCCO3)n2)cc1` (centres undefined): the inhibition was 5.23%.

For `CC(OC(=O)CN1C(=O)c2ccccc2C1=O)C(=O)c1ccccc1` (centres undefined), the inhibition was 6.02%.

`CN(C(=O)CSc1nnc(Nc2ccccc2)s1)C1CCS(=O)(=O)C1` (centres undefined): the inhibition is 4%.

`N#Cc1cccc(OC(=O)c2ccc3c(=O)n4c(nc3c2)CCC4)c1`: the inhibition is 9.54%.

With `Cc1nc2nc(C)c(NS(=O)(=O)c3ccc(C(C)(C)C)cc3)c(=O)n2[nH]1`, the inhibition is 6.13%.

For `CCc1ccc(N(C(=O)c2csnn2)C(C(=O)NC2CCCCC2)c2cccnc2)cc1` (centres undefined), the inhibition is 18.2%.

Consider `COC(=O)C1=C(C)N(C)C(C)=C(C(=O)OC)C1c1cccc(Br)c1`, for which the inhibition is 36.4%.

With `CCC(CC)c1nnc(NC(=O)C2=COCCO2)s1`, the inhibition was -8.69%.

For `CCn1c(=S)[nH]c2cc(S(=O)(=O)N3CCOCC3)ccc21`, the inhibition is -2.44%.

With `OCCC1CN(Cc2cccn2-c2nccs2)CCN1CCc1ccccc1` (centres undefined), the inhibition was 3.25%.

Take `Cc1cc(C(=O)N2CCC(C(=O)O)CC2)c(C(F)(F)F)o1`: the inhibition was 4.3%.

As for `CSc1nnc(NC(=O)c2nc(S(=O)(=O)Cc3ccc(C)cc3)ncc2Cl)s1`, the inhibition is -1.49%.

For the compound `COCCn1c(SCC(=O)Nc2nc(C)cs2)nnc1C(C)C`, the inhibition was -5.85%.

As for `COc1cc(/C=C2/C(=O)NN(c3ccc(F)cc3)C2=O)cc([N+](=O)[O-])c1O`, the inhibition was 51.9% (active).

Regarding `Nc1ccc(SCCN2C(=O)c3ccccc3C2=O)cc1`, the inhibition was -6.02%.

For `Cc1cccc(CS(=O)(=O)c2ncc(Cl)c(C(=O)Nc3ccc(F)cc3)n2)c1`, the inhibition was 79.4% (active).

In the case of `CC1CC2=C(CC1/C=N/NC(N)=S)C(C)(C)CCC2` (centres undefined), the inhibition is 76.2% (active).

Take `Cc1ccc(C(=O)CNc2ccc(F)cc2)cc1`: the inhibition is 90.9% (active).

Take `O=C1/C(=C\c2ccc([N+](=O)[O-])cc2)CS(=O)(=O)C/C1=C/c1ccc([N+](=O)[O-])cc1`: the inhibition was 102% (active).

Consider `C=CS(=O)c1sc(Cl)c(N2CCOCC2)c1[N+](=O)[O-]` (centres undefined), for which the inhibition was 93.5% (active).

For the compound `CCOC(=O)NC(C(F)(F)F)(C(F)(F)F)P(=O)(c1ccccc1)c1ccccc1`, the inhibition is 11.6%.

Take `CN(/N=C/c1ccccc1)C(=S)c1ccccc1`: the inhibition was 23.9%.

Turning to `Oc1ccc(N=Nc2nccs2)c(O)c1`, the inhibition is 67% (active).

In the case of `O=C(NNc1cc(Cl)ccc1Cl)c1cccnc1Cl`, the inhibition was 13.2%.

Take `COCCn1c(SCC(=O)Nc2ccccc2F)nc2c(c1=O)SCC2`: the inhibition is -9.89%.

Consider `COc1ccccc1C1SCCN1C(=O)c1ccc([N+](=O)[O-])cc1` (centres undefined), for which the inhibition is -4.39%.

As to `CCCn1c(C2CCCN2c2nc(-c3ccc(OC)cc3)cs2)nc2ccccc21` (centres undefined), the inhibition was 22.3%.

As to `COc1ccc2c(c1)c(=Cc1ccc(N(C)C)cc1)c1cc(-c3ccccc3)[n+](C)n12`, the inhibition is 67.2% (active).

With `COc1cccc(/C=C2/SC(=S)N(CC(=O)NC3C=CS(=O)(=O)C3)C2=O)c1` (centres undefined), the inhibition was -8.12%.

Consider `Cc1ccc(S(=O)(=O)N2CCN(CC(=O)N/N=C/c3cc([N+](=O)[O-])ccc3Cl)CC2)cc1`, for which the inhibition was -22.1%.

For `Cc1oc2c(c1C(=O)N1CCOCC1)C(=O)c1ccccc1C2=O`, the inhibition was -12.2%.

On to `C=CCC(C(=O)c1ccccc1)[N+](C)(C)CC=C` (centres undefined), for which the inhibition was -0.91%.

On to `CC(NC(=O)c1ccccc1)C(=O)Nc1ccccc1` (centres undefined), for which the inhibition is -0.64%.

As to `COc1cccc(NC(=O)c2cc(S(=O)(=O)N3CCc4ccccc43)cn2C)c1`, the inhibition is -11.8%.

For `CSCCC(NC(=O)COc1ccccc1)C(=O)OCC(=O)c1cc2ccccc2o1` (centres undefined), the inhibition is 59.6% (active).

For the compound `CCn1c(SCC(=O)N/N=C/c2ccncc2)nc2ccccc21`, the inhibition was 10.1%.

`O=C(NC1=CC(=O)c2ccccc2C1=O)c1ccccc1`: the inhibition is 83% (active).

Regarding `CC(=O)c1cccc(NC(=O)N2CCCC2C(=O)NCCC(C)C)c1` (centres undefined), the inhibition was 8%.

Take `O=[N+]([O-])c1ccc(O)c(/C=N/Nc2ccccc2[N+](=O)[O-])c1`: the inhibition was 55.9% (active).

Turning to `CCC(C)N1C(=O)S/C(=C/c2ccc(Sc3nc4ccccc4[nH]3)o2)C1=O` (centres undefined), the inhibition is 15.6%.

Take `O=C(COC(=O)CCc1c[nH]c(=O)[nH]1)Nc1ccccc1Cl`: the inhibition is -11.7%.

As for `Cc1c(NC(=O)CSc2nnnn2-c2ccc(C(=O)O)cc2)c(=O)n(-c2ccccc2)n1C`, the inhibition is 10.9%.

Take `COc1ccc(C(=O)c2oc3ccc(Br)cc3c2NC(C)=O)cc1`: the inhibition was 3.07%.

With `C#CCOc1ccc(/C=C2/C(=O)NN(c3ccccc3)C2=O)cc1OC`, the inhibition is 12%.
